Among the data in PubChem BioAssay are composite z-score and z-score values, retold here.

The structures appear in SMILES notation. Calls of active or inactive are those of the source.

The nature of assay [1]: small molecules captured by biotinylated probe aFSTL3 – biochemical, small-molecule microarray, fluorescence 635/667, stem cell growth factor project, primary screen (AID 1064).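 Note: measures binding of the biotinylated anti-FSTL3 antibody to printed compounds.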 The conditions noted are these: higher = more signal.
The nature of assay [2]: binders from COS7 lysate, DM2A8 probe, primary screen, torsin A project, cell lysate, small-molecule microarray, fluorescence 635/667 (AID 1065). The conditions noted are these: higher = more signal, COS7 lysate expressing mutant human TOR1A.
Assay [3] in a line: small molecules captured by biotinylated probe aFGF2 – biochemical, small-molecule microarray, fluorescence 635/667, stem cell growth factor project, primary screen (AID 1067).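 Note: measures binding of biotinylated aFGF2 protein to printed compounds on slides; z-score merges feature fluorescence and signal-to-noise across triplicate slides.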 The conditions noted are these: higher = more signal.
Assay [4] in a line: small molecules captured by biotinylated probe aFGF10 – biochemical, small-molecule microarray, fluorescence 635/667, stem cell growth factor project, primary screen (AID 1071).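 Note: score merges 667 nm spot intensity and signal to noise from triplicate slides.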 The conditions noted are these: higher = more signal.
Assay [5] concerns the target Neurogenic locus notch homolog protein 2 (Homo sapiens) (UniProt Q04721). The assay is described as follows: small molecules binding Notch2 protein – biochemical, small-molecule microarray, 635 nm fluorescence, stem cell growth factors, primary screen (AID 1073). The conditions noted are these: higher = more signal.
Assay [6] deals with Pro-neuregulin-1, membrane-bound isoform (Homo sapiens) (UniProt Q02297). The assay is described as follows: small molecules binding neuregulin-1 protein – biochemical, small-molecule microarray, fluorescence 635/667, psychiatric disease protein project, primary screen (AID 1075).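 Note: score combines 667 nm spot fluorescence with signal to noise.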 The conditions noted are these: NRG1 binding, 635 nm fluorescence, higher = more signal.
Sequence of Pro-neuregulin-1, membrane-bound isoform (Homo sapiens) (Q02297 whole entry, looked up, the tested form may be a part, canonical isoform): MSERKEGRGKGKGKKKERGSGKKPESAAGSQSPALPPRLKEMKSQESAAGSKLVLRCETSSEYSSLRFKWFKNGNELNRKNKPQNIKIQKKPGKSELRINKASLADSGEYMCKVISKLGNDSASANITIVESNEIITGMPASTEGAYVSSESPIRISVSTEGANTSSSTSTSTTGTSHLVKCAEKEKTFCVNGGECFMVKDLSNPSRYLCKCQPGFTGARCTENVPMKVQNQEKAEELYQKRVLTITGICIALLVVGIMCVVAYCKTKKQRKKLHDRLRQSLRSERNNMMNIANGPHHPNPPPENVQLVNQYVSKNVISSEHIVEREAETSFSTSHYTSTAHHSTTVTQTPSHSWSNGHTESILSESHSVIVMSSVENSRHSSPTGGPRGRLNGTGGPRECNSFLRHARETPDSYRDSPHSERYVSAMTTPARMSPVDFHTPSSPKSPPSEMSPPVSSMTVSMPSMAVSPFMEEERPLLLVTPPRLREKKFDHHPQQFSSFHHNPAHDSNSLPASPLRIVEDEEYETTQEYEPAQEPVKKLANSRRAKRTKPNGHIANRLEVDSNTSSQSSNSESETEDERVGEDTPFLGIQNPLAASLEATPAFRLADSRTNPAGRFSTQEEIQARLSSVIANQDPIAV
The test system of assay [7] is Neuregulin-1 EGF-like domain. The assay is described as follows: small molecules binding NRG1 EGF domain – biochemical, small-molecule microarray, 635 nm fluorescence, primary screen (AID 1081).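 Note: binding of the protein to compounds printed on small-molecule microarray slides.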 The conditions noted are these: higher = more signal.
Assay [8] is described as follows: FRG1 expression reporter modulators in myotubes – cell-based, C2C12 myotubes, firefly/Renilla luciferase, luminescence, FRG1 inhibition for FSHD, primary screen (AID 1084). The conditions noted are these: FRG1 promoter luciferase, higher = more signal, called active from +8 up or from −8 down.
Assay [9] is described as follows: small molecules captured by biotinylated probe aFST – biochemical, small-molecule microarray, fluorescence 635/667, stem cell growth factor project, primary screen (AID 1086).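 Note: score merges 667 nm fluorescence with signal-to-noise of each printed compound spot.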 The conditions noted are these: higher = more signal.
Assay [10] is described as follows: binders of probe aHhip on microarray, primary screen, stem cell growth factor project, biochemical, small-molecule microarray, fluorescence 635/667 (AID 1087).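 Note: score merges spot fluorescence at 667nm with spot signal to noise ratio.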 The conditions noted are these: higher = more signal.
Assay [11] concerns PRMT1 (protein arginine N-methyltransferase 1). The assay is described as follows: small molecules binding arginine methyltransferase PRMT1 – biochemical, small-molecule microarray, 635 nm fluorescence, primary screen (AID 1088).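 Note: binding of Prmt1 protein to compounds spotted on small-molecule microarray slides.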 The conditions noted are these: higher = more signal.
Assay [12] can be described thus: growth effects on S. cerevisiae YJM789 – YJM789 clinical isolate, OD600, 24 h, basal, primary screen (AID 1089).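 Note: growth of clinical yeast isolate S. cerevisiae YJM 789 seeded 1000 cells per well; test concentration not given here.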 The conditions noted are these: higher = more signal, called active from +8 up or from −8 down.
Assay [13] can be described thus: S. pombe growth modifiers, basal conditions – strain 972, OD600, 24 h, no modulator, primary screen (AID 1090).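 Note: basal condition with compound alone and no growth modifier present; test concentration not given here.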 The conditions noted are these: S. pombe 972 growth, higher = more signal, called active from +8 up or from −8 down.
A short description of assay [14]: budding yeast growth modifiers under rapamycin – strain BY4716, OD600, 96 h, primary screen (AID 1091). Note: test concentration not given here. The conditions noted are these: S. cerevisiae BY4716 + rapamycin, higher = more signal, called active from +8 up or from −8 down.
For assay [15], the target named is Torsin-1A-interacting protein 2 (Homo sapiens) (UniProt Q8NFQ8). The assay is described as follows: small molecules binding lysate-expressed LULL1 – cell lysate, human LULL1 lysate, 635/667 nm fluorescence, primary screen (AID 1092).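 Note: probe is lysate of COS7 cells overexpressing human LULL1; score merges per-feature 667 nm fluorescence with signal-to-noise.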 The conditions noted are these: small-molecule microarray, hLULL1 lysate binding, 635 nm fluorescence; higher = more signal.
Sequence of Torsin-1A-interacting protein 2 (Homo sapiens) (Q8NFQ8 whole entry, looked up): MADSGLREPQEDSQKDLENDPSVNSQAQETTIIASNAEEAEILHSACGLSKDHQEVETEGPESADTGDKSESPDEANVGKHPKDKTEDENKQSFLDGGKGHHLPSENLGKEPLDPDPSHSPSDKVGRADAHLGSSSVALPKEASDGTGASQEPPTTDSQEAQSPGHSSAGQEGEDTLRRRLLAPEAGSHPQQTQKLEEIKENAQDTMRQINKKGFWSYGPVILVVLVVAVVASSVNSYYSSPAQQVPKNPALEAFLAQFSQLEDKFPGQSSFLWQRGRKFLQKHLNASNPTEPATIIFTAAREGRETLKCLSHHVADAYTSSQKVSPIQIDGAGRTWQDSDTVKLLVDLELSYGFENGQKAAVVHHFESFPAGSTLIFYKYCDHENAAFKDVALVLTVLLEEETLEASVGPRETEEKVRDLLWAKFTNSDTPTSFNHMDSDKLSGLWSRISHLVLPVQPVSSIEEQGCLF
Assay [16] can be described thus: optical density change of DRC41 E. coli – strain DRC41, OD650, 24 h, E. coli filamentation project, primary screen (AID 1093).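 Note: MC1000 strain lacking acrAB efflux and sulA so SOS filamentation is blocked; test concentration not given here.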 The conditions noted are these: E. coli DRC41 growth, higher = more signal, called active from +8 up or from −8 down.
Assay [17] can be described thus: probe aLefty2 binding to arrayed compounds – biochemical, biotinylated probe, 635/667 nm fluorescence, primary screen (AID 1094).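 Note: score merges spot fluorescence near 667 nm with spot signal-to-noise ratio.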 The conditions noted are these: small-molecule microarray, higher = more signal.
The test system of assay [18] is Noggin (protein binding on small-molecule microarray). As to the kind of experiment: small molecules binding Noggin protein – biochemical, 635/667 nm fluorescence, primary screen (AID 1095).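 Note: score merges 667 nm feature fluorescence with signal to noise over triplicate slides.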 The conditions noted are these: 635 nm fluorescence, higher = more signal.
Assay [19] addresses Neurogenic locus notch homolog protein 3 (Homo sapiens) (UniProt Q9UM47). As to the kind of experiment: small molecules binding NOTCH3 protein – biochemical, 635/667 nm fluorescence, primary screen (AID 1096). The conditions noted are these: small-molecule microarray, 635 nm fluorescence, higher = more signal.
Assay [20] can be described thus: probe aEGFR binding to arrayed compounds – biochemical, biotinylated probe, 635/667 nm fluorescence, primary screen (AID 1097).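 Note: probe is a biotinylated anti-EGFR antibody binding compounds printed on slides; score combines fluorescence near 667 nm and signal to noise of each spot.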 The conditions noted are these: small-molecule microarray, higher = more signal.

Sequence of Neurogenic locus notch homolog protein 3 (Homo sapiens) (Q9UM47 whole entry, looked up): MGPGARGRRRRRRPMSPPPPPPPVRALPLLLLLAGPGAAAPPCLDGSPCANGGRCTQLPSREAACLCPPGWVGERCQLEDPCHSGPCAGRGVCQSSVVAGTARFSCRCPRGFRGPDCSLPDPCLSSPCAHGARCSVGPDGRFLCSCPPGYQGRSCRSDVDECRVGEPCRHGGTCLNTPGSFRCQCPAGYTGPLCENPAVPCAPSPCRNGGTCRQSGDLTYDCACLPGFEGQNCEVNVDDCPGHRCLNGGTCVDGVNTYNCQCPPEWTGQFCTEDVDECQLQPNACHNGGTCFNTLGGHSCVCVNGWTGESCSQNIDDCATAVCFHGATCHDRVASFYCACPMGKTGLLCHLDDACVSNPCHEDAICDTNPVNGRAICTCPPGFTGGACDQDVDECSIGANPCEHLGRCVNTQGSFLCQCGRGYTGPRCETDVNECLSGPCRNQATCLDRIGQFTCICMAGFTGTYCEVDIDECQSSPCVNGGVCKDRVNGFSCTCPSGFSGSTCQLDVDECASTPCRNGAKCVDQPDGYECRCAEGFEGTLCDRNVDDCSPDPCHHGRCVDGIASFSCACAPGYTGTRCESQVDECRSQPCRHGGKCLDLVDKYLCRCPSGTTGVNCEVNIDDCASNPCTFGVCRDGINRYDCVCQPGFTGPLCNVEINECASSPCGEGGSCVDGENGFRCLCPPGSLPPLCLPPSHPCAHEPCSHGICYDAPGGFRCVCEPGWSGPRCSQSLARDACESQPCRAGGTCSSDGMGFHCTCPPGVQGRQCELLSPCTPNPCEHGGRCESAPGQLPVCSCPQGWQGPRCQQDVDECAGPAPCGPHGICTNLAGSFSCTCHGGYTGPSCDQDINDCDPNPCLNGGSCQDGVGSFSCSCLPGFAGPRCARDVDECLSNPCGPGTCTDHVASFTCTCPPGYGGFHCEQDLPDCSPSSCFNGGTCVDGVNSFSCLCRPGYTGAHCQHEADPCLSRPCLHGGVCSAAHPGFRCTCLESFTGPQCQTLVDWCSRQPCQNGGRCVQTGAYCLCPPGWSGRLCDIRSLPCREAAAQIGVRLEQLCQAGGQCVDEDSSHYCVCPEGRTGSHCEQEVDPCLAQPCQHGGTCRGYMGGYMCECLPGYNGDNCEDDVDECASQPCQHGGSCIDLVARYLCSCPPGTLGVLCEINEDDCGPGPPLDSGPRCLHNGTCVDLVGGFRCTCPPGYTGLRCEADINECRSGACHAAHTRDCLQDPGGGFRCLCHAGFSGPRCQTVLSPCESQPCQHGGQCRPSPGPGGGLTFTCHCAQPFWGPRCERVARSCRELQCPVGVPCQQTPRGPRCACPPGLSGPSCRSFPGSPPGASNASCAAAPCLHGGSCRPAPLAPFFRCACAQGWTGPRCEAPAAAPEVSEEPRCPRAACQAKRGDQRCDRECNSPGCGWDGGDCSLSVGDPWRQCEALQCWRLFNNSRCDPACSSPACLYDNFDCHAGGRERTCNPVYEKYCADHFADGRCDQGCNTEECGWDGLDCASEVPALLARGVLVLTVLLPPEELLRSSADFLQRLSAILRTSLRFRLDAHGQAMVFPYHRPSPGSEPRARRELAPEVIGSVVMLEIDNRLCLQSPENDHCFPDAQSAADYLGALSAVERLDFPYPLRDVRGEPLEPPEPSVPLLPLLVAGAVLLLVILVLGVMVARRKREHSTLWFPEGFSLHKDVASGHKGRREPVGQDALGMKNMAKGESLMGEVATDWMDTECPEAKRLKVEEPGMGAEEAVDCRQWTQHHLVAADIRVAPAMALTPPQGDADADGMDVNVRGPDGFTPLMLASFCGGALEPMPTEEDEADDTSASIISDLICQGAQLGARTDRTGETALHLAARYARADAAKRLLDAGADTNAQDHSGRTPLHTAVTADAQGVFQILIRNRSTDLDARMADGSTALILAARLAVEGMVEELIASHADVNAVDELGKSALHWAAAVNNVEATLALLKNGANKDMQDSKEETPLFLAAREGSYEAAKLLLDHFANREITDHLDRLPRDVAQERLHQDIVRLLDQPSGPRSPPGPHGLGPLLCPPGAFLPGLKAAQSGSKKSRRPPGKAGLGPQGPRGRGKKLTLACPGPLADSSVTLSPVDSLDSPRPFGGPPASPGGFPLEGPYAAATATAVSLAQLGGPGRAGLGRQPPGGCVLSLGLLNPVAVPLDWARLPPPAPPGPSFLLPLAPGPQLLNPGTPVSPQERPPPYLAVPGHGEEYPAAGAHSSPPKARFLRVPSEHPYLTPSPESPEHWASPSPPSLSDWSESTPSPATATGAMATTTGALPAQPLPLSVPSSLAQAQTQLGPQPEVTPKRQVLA

As to `C=CCC(OC(C)=O)[C@@H]1[C@@H](N(Cc2cccc3ccccc23)C(=O)c2cccc3ccccc23)c2cc(OCCCO)ccc2N1C(=O)c1ccc(-c2ccccc2)cc1` (stereo not given in full), the composite z-score in [1] is -0.0699; in [2] it was 0.103; in [3], -0.105; in assay [4], 0.0552; in [5] it was -0.603; in assay [6], 0.523. Further, the composite z-score in assay [7] was -0.825; in assay [9], 0.234; in assay [10], 0.607; in [11], 0.159; in assay [15], 0.465; in [17], -0.027. Moreover, the composite z-score in assay [18] is 0.163; in [19], -0.287; in [20], -0.0104. For the same compound, the z-score is -1.66 (inactive) in [8]; -0.551 (inactive) in assay [12]; 0.169 (inactive) in assay [13]; -0.725 (inactive) in assay [14]; -0.61 (inactive) in assay [16].

`O=C1O[C@H](c2ccccc2)[C@H](c2ccccc2)N2[C@H]1[C@@H](C(=O)N1CCN(c3ncccn3)CC1)[C@]1(C(=O)Nc3ccc(C#CC4(O)CCCCCC4)cc31)[C@H]2c1ccc(OCCO)cc1`: the composite z-score turned out to be 0.696 in assay [1]; 0.968 in assay [2]; 0.0583 in [3]; 1.2 in assay [4]; 1.52 in [5]; 2.25 in assay [6]. Further, the composite z-score in [7] is 1.22; in assay [9], 2.45; in assay [10], 0.334; in assay [11] it was 1.53; in [15], 3.79; in assay [17], 1.19. Further, the composite z-score stood at 1.68 in assay [18], 1.08 in assay [19] and 0.471 in assay [20]. The z-score in assay [8] was 1.8 (inactive); in [12], 2.89 (inactive); in assay [13], 1.42 (inactive); in assay [14], 5.4 (inactive); in assay [16], -0.409 (inactive).

On to `CN(C)CCCCNC(=O)[C@@H]1C[C@@H]2C(=O)N[C@@H](Cc3ccccc3)C(=O)N2[C@@H]1c1cccc(OCCO)c1`, for which the composite z-score in assay [1] was -0.185; in assay [2], 0.971; in assay [3], 0.0281; in [4] it was 0.645; in assay [5], -0.729; in assay [6], 0.382. Further, the composite z-score in assay [7] was 0.905; in assay [9], 0.218; in [10], 0.0524; in assay [11], 1.55; in assay [15], 1.5; in assay [17], -0.125. Moreover, the values for the composite z-score in assay [18], in [19] and in assay [20] were 1.45, 1.06 and -0.131, respectively. The z-score is 3.35 (inactive) in assay [8]; -5.59 (inactive) in assay [12]; -1.63 (inactive) in assay [13]; -1.09 (inactive) in [14]; 2.67 (inactive) in assay [16].

Turning to `CC(=O)NCCCC[C@@H]1NC(=O)[C@H]2C[C@@H](C(=O)NCCCC[N+](C)(C)C)[C@@H](c3cccc(OCCO)c3)N2C1=O`, the composite z-score was -0.188 in assay [1]; 1.86 in [2]; -0.0319 in [3]; 1.23 in assay [4]; 0.165 in assay [5]; 0.4 in [6]. Also, the composite z-score was 1.14 in assay [7]; 0.593 in assay [9]; 0.24 in [10]; 1.41 in assay [11]; 1.97 in assay [15]; 0.0503 in assay [17]. The composite z-score in assay [18] stood at 1.81; in [19], 1.01; in [20], 0.162. Besides, the z-score is 0.647 (inactive) in [8]; -0.369 (inactive) in [12]; -1.27 (inactive) in [13]; -1.92 (inactive) in assay [14]; 1.08 (inactive) in assay [16].

Turning to `COC(=O)c1c(CC[C@@H](CO)NC(=O)N[C@H](Cn2cc(C3(O)CCCCC3)nn2)C(C)C)oc(C(C)=O)c1C(=O)OC`, the composite z-score in [1] is -0.413; in assay [2], 0.945; in assay [3] it was -0.003; in [4], 0.815; in [5], 0.759; in assay [6], 0.759. In addition, the composite z-score in assay [7] was 1.07; in assay [9] it was 0.253; in [10], -0.0237; in [11], 1.57; in [15], 1.12; in [17], -0.0437. The composite z-score was 1.86 in assay [18], 1.08 in assay [19] and 0.0274 in [20]. Besides, the z-score was 0.324 (inactive) in assay [8]; -0.325 (inactive) in assay [12]; -2.39 (inactive) in assay [13]; 0.0762 (inactive) in assay [14]; 1.66 (inactive) in assay [16].
